Results filed as inconclusive are left out. The source made the active and inactive calls. Calls come from the whole dose curve; as a rule, active = well fitted inhibition curve with a large enough effect; inconclusive = small, poorly fitted or top-dose-only effect; inactive = flat fitted curve, though single readings scatter.
Assays:
[1] = qHTS profiling for inhibitors of Plasmodium falciparum proliferation (AID 504749); note: nearly all actives have a fitted effect of over 60% in size; settings: P. falciparum in erythrocytes, SYBR Green DNA, 72 h; parasite line B
Procedure, shortened: (§1)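 Readout was DNA-dye fluorescence from lysed cultures, ex 485/em 535 nm. Parasitized red cells had grown 72 h with compound; data scaled between 0.29 uM artemisinin and DMSO wells and corrected using vehicle-only plates.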

7G8 = test: as above; settings: P. falciparum in erythrocytes, SYBR Green DNA, 72 h; series mostly up to 28.7 µM
Procedure, shortened: as §1

ATS95 = test: as above; settings: P. falciparum in erythrocytes, SYBR Green DNA, 72 h; series mostly up to 28.7 µM
Procedure, shortened: as §1

C2A = test: as above; settings: P. falciparum in erythrocytes, SYBR Green DNA, 72 h; series mostly up to 28.7 µM
Procedure, shortened: as §1

CP211 = test: as above; settings: P. falciparum in erythrocytes, SYBR Green DNA, 72 h; series mostly up to 28.7 µM
Procedure, shortened: as §1

CP217 = test: as above; settings: P. falciparum in erythrocytes, SYBR Green DNA, 72 h; series mostly up to 28.7 µM
Procedure, shortened: as §1

CP237 = test: as above; settings: P. falciparum in erythrocytes, SYBR Green DNA, 72 h; series mostly up to 28.7 µM
Procedure, shortened: as §1

CP250 = test: as above; settings: P. falciparum in erythrocytes, SYBR Green DNA, 72 h; series mostly up to 28.7 µM
Procedure, shortened: as §1

CP252 = test: as above; settings: P. falciparum in erythrocytes, SYBR Green DNA, 72 h; series mostly up to 28.7 µM
Procedure, shortened: as §1

CP256 = test: as above; settings: P. falciparum in erythrocytes, SYBR Green DNA, 72 h; series mostly up to 28.7 µM
Procedure, shortened: as §1

CP266 = test: as above; settings: P. falciparum in erythrocytes, SYBR Green DNA, 72 h; series mostly up to 28.7 µM
Procedure, shortened: as §1

DIV17 = test: as above; settings: P. falciparum in erythrocytes, SYBR Green DNA, 72 h; series mostly up to 28.7 µM
Procedure, shortened: as §1

Dd2 = test: as above; settings: P. falciparum in erythrocytes, SYBR Green DNA, 72 h; series mostly up to 28.7 µM
Procedure, shortened: as §1

ECU = test: as above; settings: P. falciparum in erythrocytes, SYBR Green DNA, 72 h; series mostly up to 28.7 µM
Procedure, shortened: as §1

GB4 = test: as above; settings: P. falciparum in erythrocytes, SYBR Green DNA, 72 h; series mostly up to 28.7 µM
Procedure, shortened: as §1

HB3 = test: as above; settings: P. falciparum in erythrocytes, SYBR Green DNA, 72 h; series mostly up to 28.7 µM
Procedure, shortened: as §1

N140 = test: as above; settings: P. falciparum in erythrocytes, SYBR Green DNA, 72 h; series mostly up to 28.7 µM
Procedure, shortened: as §1

P93_24 = test: as above; settings: P. falciparum in erythrocytes, SYBR Green DNA, 72 h; series mostly up to 28.7 µM
Procedure, shortened: as §1

PAD = test: as above; settings: P. falciparum in erythrocytes, SYBR Green DNA, 72 h; series mostly up to 28.7 µM
Procedure, shortened: as §1

SC27B = test: as above; settings: P. falciparum in erythrocytes, SYBR Green DNA, 72 h; series mostly up to 28.7 µM
Procedure, shortened: as §1

Measured: Potency
Potency is the fitted concentration of half-maximal effect.

CO[C@H]1/C=C/O[C@@]2(C)Oc3c(C)c(O)c4c(O)c(c5c(c4c3C2=O)NC2(CCN(CC(C)C)CC2)N=5)=NC(=O)/C(C)=C\C=C\[C@H](C)[C@H](O)[C@@H](C)[C@@H](O)[C@@H](C)[C@H](OC(C)=O)[C@@H]1C
inactive: CP211 | CP266
active: [1] 4.47 µM | 7G8 7.08 µM | ATS95 8.91 µM | C2A 8.91 µM | CP217 8.91 µM | CP237 10 µM | CP250 7.08 µM | CP252 8.91 µM | CP256 8.91 µM | DIV17 10.7 µM | Dd2 7.94 µM | ECU 7.94 µM | GB4 12 µM | HB3 11.2 µM | N140 8.91 µM | P93_24 6.31 µM | PAD 10 µM | SC27B 8.91 µM

From PubChem BioAssay (NCATS)
